The values that follow come from PubChem BioAssay (NCI).

This is part of a sample that, as a whole, favours compounds with a hit. Of some 83,000 tested, about 20% had one in any assay.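 Assay: single dose, 48 h. Readout: percent growth (0 = no net growth; negative = cell death). Active: <10.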 Values without a mark were called inactive. Activity calls are given as the source filed them.

One assay concerns HT29 colon. Description: NCI-60 one-dose screen, 48 h (100 = growth as untreated, 0 = no growth, -100 = all killed). To be noted: 10 µM unless noted.
With `O=C1Nc2ccc(Cl)cc2/C1=C/c1cccs1`, the growth is 110%.
On the same count and under the same terms, the figure for `CCOc1cc(/C=C/C(=O)C(C(=O)/C=C/c2ccc(OC(=O)CNc3nc4ccccc4[nH]3)c(OCC)c2)C(=O)CNc2nc3ccccc3[nH]2)ccc1OC(=O)CNc1nc2ccccc2[nH]1` is -100% (active); for `NS(=O)(=O)N(c1cc(C(F)(F)F)cc(C(F)(F)F)c1)C1CCN(Cc2ccc(C(F)(F)F)cc2)CC1` it is 5.92% (active).
Still for that read-out and setting: as for `CCCCCCCSc1ncnc2[nH]ncc12`, the figure is 89.3%; as for `CO[C@H]1/C=C/O[C@@]2(C)Oc3c(C)c(O)c4c(O)c(c(/C=N/N5C(C)CN(Cc6ccc(C#N)cc6)CC5C)c(O)c4c3C2=O)NC(=O)/C(C)=C\C=C\[C@H](C)[C@H](O)[C@@H](C)[C@@H](O)[C@@H](C)[C@H](OC(C)=O)[C@@H]1C` (some centres not stated), 26.4%.
Same read-out and setting: the figure for `COc1cccc(C2=NN(C(C)=O)C(c3cc(OC)c(OC)c(OC)c3)C2)c1` (configuration not stated) is 8.66% (active).
Regarding `COc1c(O)cc2c(c1CC=C(C)C)OC(=O)c1c(cc(O)c(CC=C(C)C)c1O)O2`, the growth is 86.9%.
Still for that read-out and setting: as for `O=CN1N=C(c2ccc(Nc3ccnc4cc(Cl)ccc34)cc2)CC1c1ccc(Cl)cc1` (configuration not stated), the figure is 5.55% (active); as for `CCOC1Oc2ccccc2C(=O)/C1=N/c1nccs1` (configuration not stated), 105%.
Consider `NC(=O)NC1(C(=O)O)CCCC1`, for which the growth was 108%.
Same read-out and setting: as for `O=c1ccn(C2CC=C(CO)O2)c(=O)[nH]1` (configuration not stated), the figure is 111%; as for `CC1CN(/N=C/c2ccc([N+](=O)[O-])o2)C(=N)O1` (configuration not stated), 108%; as for `N/C(=N\c1nc2ccccc2s1)NC(=O)Nc1ccccc1Cl`, 5.03% (active).
The same measure, in the same setting: the figure for `O=Cc1ccccc1C(=O)O` is 100%.
Regarding `O=c1[nH]cc(Nc2cc(Cl)c3nonc3c2[N+](=O)[O-])c(=O)[nH]1`, the growth is 132%.
The same measure, in the same setting: as for `Nc1nc(Nc2ccccc2SSc2ccccc2Nc2nc(N)nc(-c3cccc(Cl)c3)n2)nc(-c2cccc(Cl)c2)n1`, the figure is 104%; as for `CCCCCCCCCCCCC1CCCC(C)C1` (configuration not stated), 101%; as for `COc1ccc(-n2cnc3cc(C(=O)N4CCCCC4)ccc32)cc1`, 102%.
The same measure, in the same setting: as for `COc1ccc2nc(N/N=C(\C)c3ccccn3)cc(C)c2c1`, the figure is -45.5% (active); as for `COc1cc(C(=O)c2cc3c(cc2C)OCO3)cc(OC)c1OC`, 3.84% (active).
Still for that read-out and setting: the figure for `NC(=N\N=C/Cc1ccccc1)/C(N)=N\N=C\Cc1ccccc1` is 120%; for `CCSc1nc(-c2cccs2)n2nc(-c3ccco3)cc2n1` it is 88.8%; for `COc1ccc2c(c1)[n+](=O)c(C(=O)/C=C/c1cc(OC)c(OC)c(OC)c1)c(C)n2[O-]` it is 85.2%.
Turning to `O=C(CNC(=O)c1cccc2ccccc12)Nc1ccccc1Oc1cccc(O)c1`, the growth was 14.8% [5 µM].
The same measure, in the same setting: as for `CN1C(=O)C(C2=NN(C=O)C(c3ccc(F)cc3)C2)C(=O)N(C)C1=O` (configuration not stated), the figure is 91.7%.
On the same count and under the same terms, the figure for `Cc1ncc(C(=O)Nc2ccc(CN3CCN(C)CC3)c(C(F)(F)F)c2)cc1C#Cc1cncc2ncccc12` is 32.4%.
Consider `O=C1C=CC(=O)N1c1ccccc1N1C(=O)C=CC1=O`, for which the growth was 99.2%.
The same measure, in the same setting: as for `N#Cc1c(-c2ccccc2)cc(-c2ccccc2)n(CCCCCCC(=O)O)c1=O`, the figure is 97.4%; as for `COc1ccc(C2CC(c3ccc4c(c3)OCO4)=NN2C=O)cc1` (configuration not stated), 98%.
The same measure, in the same setting: as for `O=C(O)C1CCN(S(=O)(=O)c2ccc(-c3ccccc3)cc2)CC1`, the figure is 111%.
Still for that read-out and setting: as for `CC[C@@H](C)/C=C(C)/C=C/C(=O)c1c(O)c(-c2ccc(O)cc2)cn(OC2CC(=O)CCC(C)OC(=O)CC2O)c1=O` (some centres not stated), the figure is 29.5%.
As for `CCCCCCCCN(CCO)CCCCCCCC`, the growth is 103%.
On the same count and under the same terms, the figure for `CN(C)CCCNc1nn2c(=O)c3ccccc3nc2c2ccccc12` is 32.6%.
The same measure, in the same setting: as for `CCN(CC)CCNCC(=O)Oc1ccc(/C=C/C(=O)CC(=O)/C=C/c2ccc(OC(=O)CNCCN(CC)CC)c(OC)c2)cc1OC`, the figure is -80.7% (active); as for `C=C1CCC2C3(C)COC(c4ccccc4)OC3CCC2(C)C1C/C=C1/C(=O)OCC1OC(C)=O` (configuration not stated), 65.7%; as for `COCCOCCOCCOCCOc1ccc2c(c1)C(=O)c1nc3ncccc3c(=O)n1-2`, -39.3% (active).

A further assay deals with SNB-75 CNS. Described as above. To be noted: 10 µM unless noted.
Turning to `O=C1Nc2ccc(Cl)cc2/C1=C/c1cccs1`, the growth was 84.2%.
Still for that read-out and setting: as for `CCOc1cc(/C=C/C(=O)C(C(=O)/C=C/c2ccc(OC(=O)CNc3nc4ccccc4[nH]3)c(OCC)c2)C(=O)CNc2nc3ccccc3[nH]2)ccc1OC(=O)CNc1nc2ccccc2[nH]1`, the figure is -18.1% (active); as for `NS(=O)(=O)N(c1cc(C(F)(F)F)cc(C(F)(F)F)c1)C1CCN(Cc2ccc(C(F)(F)F)cc2)CC1`, -4.94% (active); as for `CCCCCCCSc1ncnc2[nH]ncc12`, 59.3%.
The same measure, in the same setting: as for `CO[C@H]1/C=C/O[C@@]2(C)Oc3c(C)c(O)c4c(O)c(c(/C=N/N5C(C)CN(Cc6ccc(C#N)cc6)CC5C)c(O)c4c3C2=O)NC(=O)/C(C)=C\C=C\[C@H](C)[C@H](O)[C@@H](C)[C@@H](O)[C@@H](C)[C@H](OC(C)=O)[C@@H]1C` (some centres not stated), the figure is 56.7%; as for `COc1c(O)cc2c(c1CC=C(C)C)OC(=O)c1c(cc(O)c(CC=C(C)C)c1O)O2`, 49.7%.
Same read-out and setting: the figure for `O=CN1N=C(c2ccc(Nc3ccnc4cc(Cl)ccc34)cc2)CC1c1ccc(Cl)cc1` (configuration not stated) is 4.26% (active).
Regarding `CCOC1Oc2ccccc2C(=O)/C1=N/c1nccs1` (configuration not stated), the growth was 75.1%.
The same measure, in the same setting: as for `NC(=O)NC1(C(=O)O)CCCC1`, the figure is 100%; as for `O=c1ccn(C2CC=C(CO)O2)c(=O)[nH]1` (configuration not stated), 108%.
On the same count and under the same terms, as for `CC1CN(/N=C/c2ccc([N+](=O)[O-])o2)C(=N)O1` (configuration not stated), the figure is 105%; as for `O=Cc1ccccc1C(=O)O`, 99.4%.
With `O=c1[nH]cc(Nc2cc(Cl)c3nonc3c2[N+](=O)[O-])c(=O)[nH]1`, the growth was 119%.
The same measure, in the same setting: the figure for `CCCCCCCCCCCCC1CCCC(C)C1` (configuration not stated) is 64.8%.
On the same count and under the same terms, as for `COc1ccc(-n2cnc3cc(C(=O)N4CCCCC4)ccc32)cc1`, the figure is 86.6%; as for `COc1ccc2nc(N/N=C(\C)c3ccccn3)cc(C)c2c1`, -7.43% (active).
On the same count and under the same terms, the figure for `COc1cc(C(=O)c2cc3c(cc2C)OCO3)cc(OC)c1OC` is 22.7%.
In the case of `NC(=N\N=C/Cc1ccccc1)/C(N)=N\N=C\Cc1ccccc1`, the growth was 98.5%.
Same read-out and setting: the figure for `CCSc1nc(-c2cccs2)n2nc(-c3ccco3)cc2n1` is 84.2%; for `COc1ccc2c(c1)[n+](=O)c(C(=O)/C=C/c1cc(OC)c(OC)c(OC)c1)c(C)n2[O-]` it is 62.2%.
Still for that read-out and setting: as for `O=C(CNC(=O)c1cccc2ccccc12)Nc1ccccc1Oc1cccc(O)c1`, the figure is 4.28% [5 µM] (active); as for `CN1C(=O)C(C2=NN(C=O)C(c3ccc(F)cc3)C2)C(=O)N(C)C1=O` (configuration not stated), 93.5%; as for `Cc1ncc(C(=O)Nc2ccc(CN3CCN(C)CC3)c(C(F)(F)F)c2)cc1C#Cc1cncc2ncccc12`, 74.4%.
Still for that read-out and setting: as for `O=C1C=CC(=O)N1c1ccccc1N1C(=O)C=CC1=O`, the figure is 91.7%; as for `COc1ccc(C2CC(c3ccc4c(c3)OCO4)=NN2C=O)cc1` (configuration not stated), 76.4%; as for `O=C(O)C1CCN(S(=O)(=O)c2ccc(-c3ccccc3)cc2)CC1`, 102%.
For the compound `CC[C@@H](C)/C=C(C)/C=C/C(=O)c1c(O)c(-c2ccc(O)cc2)cn(OC2CC(=O)CCC(C)OC(=O)CC2O)c1=O` (some centres not stated), the growth is 18%.
`CCCCCCCCN(CCO)CCCCCCCC`: the growth was 96.5%.
The same measure, in the same setting: as for `O=C(Nc1ccc2c(c1)C(=O)c1ccccc1-2)c1ccccc1`, the figure is 86.6%; as for `CN(C)CCCNc1nn2c(=O)c3ccccc3nc2c2ccccc12`, 51.2%; as for `CCN(CC)CCNCC(=O)Oc1ccc(/C=C/C(=O)CC(=O)/C=C/c2ccc(OC(=O)CNCCN(CC)CC)c(OC)c2)cc1OC`, -8.49% (active).
The same measure, in the same setting: as for `Nc1c(C(=O)Nc2cccc(Cl)c2)sc2nc3c(cc12)C(O)CCC3` (configuration not stated), the figure is 28.8%.
Same read-out and setting: as for `N#CC1c2ccccc2C=CN1C(=O)N(c1ccccc1)c1ccccc1` (configuration not stated), the figure is 68.6%; as for `C=C1CCC2C3(C)COC(c4ccccc4)OC3CCC2(C)C1C/C=C1/C(=O)OCC1OC(C)=O` (configuration not stated), 75.3%.
Regarding `O=C1CNc2cc(Cl)ccc2N1`, the growth is 89.8%.
The same measure, in the same setting: as for `COCCOCCOCCOCCOc1ccc2c(c1)C(=O)c1nc3ncccc3c(=O)n1-2`, the figure is -61.1% (active).
